From the supplement of paper PMC6805474

Each molecule was assayed on Schistosoma mansoni schistosomula (LE) (assay: XTT viability relative to DMSO control; higher = more viable (less active)). Conditions: 72 h; 10 µM.
Experimental: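 XTT/PMS was then added for a further 24 h (72 h total) and A450 was read. % viability = (sample - heat-killed control)/(DMSO control - heat-killed control) x 100, from duplicate wells in two independent experiments.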

| Structure (SMILES) | XTT viability |
| --- | --- |
| O=C1[C@@H](Oc2ccccc2)[C@@H](c2ccc(Cl)cc2)N1CCn1cnc2c(NCc3ccccc3)ncnc21 | 68.1% |
| COc1cc(C2=NCCN2)ccc1-n1cc(-c2cccc(C3=NCCN3)c2)nn1 | 77.2% |
| CC(Oc1ccccc1)C(=O)Nc1nc(-c2ccccn2)cs1 (stereo not given) | 59.4% |
| O=C(Nc1nnc(-c2ccc(Cl)s2)o1)c1ccc(Cl)s1 | -3.4% |
| COc1cc(-c2cc(-c3ccc(S(C)(=O)=O)cc3)cnc2N)ccc1O | 139% |
| N=C(N)Nc1ccc(-c2ccc(-c3ccc(N=C(N)N)c(Cl)c3)o2)cc1Cl | 89.7% |
| c1coc(CNc2nc(N3CCCCC3)nc3ccccc23)c1 | 99.5% |
| COc1cccc(-c2cc3c(Nc4cccnc4)nccc3[nH]2)c1 | 104% |
| O=C(Nc1ccccc1-c1nc2c(C(=O)O)cccc2o1)c1ccccc1 | 54.1% |
| COc1ccc(C2(C(=O)Nc3ccc(Br)cc3)CCCC2)cc1 | 91% |
| Nc1ncnc2c1c(-c1cnc3ccccc3c1)nn2CC1CCNCC1 | 169% |
| Cc1ccccc1CN1CCC(O)(c2ccc(Cl)c(C(F)(F)F)c2)CC1 | 71.1% |
| COc1ccccc1CNC(=O)c1cc(C2CC2)nc2c1cnn2C(C)C | 38.4% |
| CC(C)(C)c1ccc(N[C@@H]2CCCC[C@H]2NC(=O)c2ccco2)cc1 | 117% |
| CCCS(=O)(=O)N1CCC(CO)(Cc2ccccc2C(F)(F)F)CC1 | 95.7% |
| c1cncc(NCc2ccc(-c3cc4ccncc4cc3OC3CCNCC3)s2)c1 | 14.8% |
| Nc1ncnc2c1c(Cc1cccc3ccccc13)nn2CC1CCNCC1 | 96.2% |
| NC(=O)c1cc(-c2ccsc2)ccc1OCCOc1ccccc1 | 89.5% |
| O=C1N(Cc2cc3ccccc3s2)CC2CN(Cc3ccccc3)CCN12 (stereo not given) | 87.2% |
| CCC(=O)Nc1ccccc1C(=O)Nc1ccccn1 | 87.3% |

| Structure (SMILES) | XTT viability |
| --- | --- |
| CN(C)c1cc(NC(=O)Nc2ccccc2)c2ccccc2n1 | -13.7% |
| Cc1cnc(CCNC(=O)c2cc(-c3ccc(Cl)cc3)cs2)[nH]1 | 79.7% |
| O=C(c1cc2ccccc2o1)N1CCN(Cc2ccc3c(c2)OCO3)CC1 | 110% |
| Cc1cc(C)nc(-n2nc(C)cc2Nc2ccccc2)n1 | 55.6% |
| CS(=O)(=O)Cc1nc2ccccc2oc1=O | 355% |
| Cc1cccc(NC(=O)c2cc(S(=O)(=O)N(C)c3ccc(F)cc3)ccc2Cl)n1 | 81% |
| N=C(N)c1ccc(-c2cc(-c3ccccc3)on2)cc1 | 91.6% |
| CC(C)(C)c1cc(C(=O)N2CCN(c3nccnc3C#N)CC2)n(Cc2ccccc2)n1 | 120% |
| N#Cc1nc(-c2ccccc2)oc1S(=O)(=O)c1ccc(Cl)cc1 | -7.61% |
| COc1ccc(-c2cc(NC(=O)c3ccc(F)cc3Cl)ccc2OC)cc1 | 89.7% |
| OC[C@H]1O[C@@H](n2c3ccc(Cl)cc3c3c(-c4cc5ccccc5o4)ncnc32)C(O)[C@H]1O (stereo not given in full) | 93.9% |
| C[C@H](c1ccc2c(c1)CCCC2)N(C)c1ncc2c(N)nc(N)nc2n1 | 39.1% |
| CC(=O)N1CCc2cc3nc(C)cc(C)c3cc21 | 112% |
| Cc1ccc2[nH]c3c(NCCN(C)C)ncnc3c2c1 | 72.5% |
| CNC(=O)C1Cc2c([nH]c3cc(Cl)ccc23)C2(CCN(CCc3ccccc3)CC2)N1 (stereo not given) | 13.4% |
| N=C(N)c1ccc(OCCCCCOc2ccc(C(=N)N)cc2)cc1 | 81.9% |
| CC(=O)NC[C@H]1CN(c2ccc(N3CCSCC3)c(F)c2)C(=O)O1 | 145% |
| CNC(=O)c1nn(C)c2c1C(C)(C)Cc1cnc(Nc3ccc(N4CCN(C)CC4)cc3)nc1-2 | 157% |
| CCOc1ccc(-c2nc(CNCCc3ccc(F)cc3)cs2)cc1 | 2.26% |
| Cn1ncc2c(N3CCOCC3)nc(NCCc3c[nH]c4ccccc34)nc21 | 71.8% |
